Shown are actives, neighbours in structure and some others; about 12% of the full set was active somewhere.
Sfp PPTase inh: Sfp phosphopantetheinyl transferase inhibition | Q9F4F7 | AID 1490 | actives 3.5% (n = 310,000) | Biochemical Sfp PPTase activity, qHTS | Potency, µM, inactives show largest response in the series, negative = inhibition, actives largely listed as inhibitors;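 further: the enzyme is Sfp with the accession as filed and its product quenches rhodamine fluorescence; 0% = enzyme reaction without inhibitor and -100% = no enzyme wells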
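Compounds were incubated with enzyme (final 15 nM) for 15 min at room temperature before substrate addition started the reaction. Fluorescence at 525 nm excitation, 598 nm emission was recorded immediately and after 30 minutes.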
G9a inh: blocks human histone lysine methyltransferase G9a; G9a H3K9 monomethylation, AlphaScreen, 2 h; actives 8.8% (n = 350,000); Potency, µM (series often up to 102 µM), without a hit: at the highest dose activity, negative = inhibition, hits mostly inhibitors; further: on the % scale 0 is the no-effect control and ±100 the full control effect; nearly all actives have a fitted effect of over 75% in size
Target sequence (Q96KQ7 913-1193 limits assumed): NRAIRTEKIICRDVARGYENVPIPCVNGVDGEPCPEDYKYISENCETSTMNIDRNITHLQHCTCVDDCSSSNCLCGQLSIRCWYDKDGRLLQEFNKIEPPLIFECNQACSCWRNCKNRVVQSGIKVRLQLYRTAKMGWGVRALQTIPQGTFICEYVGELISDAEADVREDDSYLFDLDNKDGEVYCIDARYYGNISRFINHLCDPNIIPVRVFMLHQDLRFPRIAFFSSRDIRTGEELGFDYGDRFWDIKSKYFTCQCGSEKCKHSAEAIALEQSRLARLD
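Chemiluminescent proximity detection of H3K9 monomethylation, read after 10 min bead incubation in the dark. Reaction: 20 nM G9a, 500 nM biotin-H3K9 peptide, 20 uM SAM cofactor, 2 h, room temperature, following 15 min enzyme-compound preincubation.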
BAZ2B block: inhibitors of human BAZ2B bromodomain; Q9UIF8; AlphaScreen BAZ2B-H3K14Ac peptide displacement; Potency, µM (titrated, usually from 114 µM), for inactives: at the top dose activity change, negative = inhibition, hits mostly inhibitors; actives 4.4% (n = 360,000); AID 504333; further: on the % scale 0 is the no-effect control and ±100 the full control effect; nearly all actives have a fitted effect of over 60% in size
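Inhibition is scored as reduced AlphaScreen emission. The BAZ2B/b-H3(5-23)K14Ac complex (50 nM each) in PBS pH 7.4, 0.01% Tween-20 meets compound (up to 110 uM) for 30 min at RT before bead addition.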
HP1b chromo inh: HP1-beta chromodomain-methylated histone interaction inhibition | P83916 | AlphaScreen HP1-beta / biotin-H3K9me3 peptide binding | actives 0.56% (n = 390,000) | Potency, µM (doses to about 114 µM), inactives show at the top dose activity change, negative = inhibition, most hits filed as inhibitors; further: nearly all actives have a fitted effect of over 70% in size
Target sequence (P83916 whole entry, looked up): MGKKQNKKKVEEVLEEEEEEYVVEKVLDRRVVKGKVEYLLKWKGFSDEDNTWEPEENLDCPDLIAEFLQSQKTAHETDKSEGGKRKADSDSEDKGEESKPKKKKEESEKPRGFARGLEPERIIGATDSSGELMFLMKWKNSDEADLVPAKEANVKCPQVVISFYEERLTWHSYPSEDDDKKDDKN
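HP1-beta protein (50 nM final) preincubated 30 min at room temperature with biotinylated H3(1-18)K9me3 peptide (50 nM) in PBS pH 7.4, 0.01% Tween-20, then compound added for 30 min. AlphaScreen streptavidin donor/nickel chelate acceptor beads (10 ug/mL final), 30 min dark, luminescence read.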
JMJD2A Tudor inh: blocks the human JMJD2A Tudor domain; O75164; AlphaScreen JMJD2A-Tudor / H3K4me3 peptide binding; Potency, µM (series often up to 114 µM), for inactives: at the highest dose activity change, negative = inhibition, hits mostly inhibitors; actives 4.4% (n = 390,000); AID 504339; further: on the % scale 0 is the no-effect control and ±100 the full control effect; nearly all actives have a fitted effect of over 50% in size
Numbers without * were called inactive; ? = inconclusive; . = not tested or not shown; [ ] = dose if it differs, or a comment. The call rests on the fitted dose curve; in most records, active means well fitted curve in the direction sought with a large enough effect; inconclusive means small, poorly fitted or top-dose-only effect, or another doubt; inactive means no such curve, though single readings can be large; an effect the other way counts as inactive or inconclusive. Potency means the concentration at half of the fitted maximal effect.

SMILES	Sfp PPTase inh	G9a inh	BAZ2B block	HP1b chromo inh	JMJD2A Tudor inh
CCSc1nc2sc3c(c2c(=O)[nH]1)CCCC3	9%	1%[59 µM]	-2%	20%	5%
O=C(NCCCn1ccnc1)/C(=C\c1ccc(Br)cc1)NC(=O)c1ccccc1	11%	21%	-37%	11%	?
CCCc1cc(=O)oc2c(CN3CCCC3)c(O)c(Cl)cc12	0%	1%	-6%	7%	-11%
CN(C)CCN(CC1CCCN(Cc2ccccc2F)C1)C(=O)c1ccc(Cl)cc1 (configuration not stated)	5%	-4%	-8%	14%	-24%
O=C(NCCc1cccc(Cl)c1)c1cccc(-n2cnnn2)c1	.	45µM*	-1%	20%	-3%
Cc1ccc(CN(CCO)CCO)cc1	11%	-2%[59 µM]	4%	38%	-9%
COc1ccc2c(c1)CCc1sc(NC(=O)c3ccc(C)cc3)nc1-2	5%	6%	-20%	23%	-16%
Cc1cc(C)c2c(=O)cc(C(=O)Nc3nc4ccc(F)cc4s3)oc2c1	.	9%[59 µM]	-4%	41%	-4%
Cc1ccc(CC2S/C(=C(/C#N)C(=O)NCc3ccco3)N(c3ccccc3)C2=O)cc1 (configuration not stated)	-13%	-7%	1%	34%	-4%
CCCCOCCCNC(=O)c1cccc(OC)c1	6%	7%[59 µM]	-6%	40%	7%
Cn1cc(SCC(=O)N2CCN(c3ccccc3)CC2)c2ccccc21	-21%	40µM*	?	-3%	?
CC[n+]1c(/C=C/Nc2ccccc2)oc2ccc(OC)cc21	5%	?	-6%	48%	10%
Cc1cc(C2(c3ccc(O)c(C)c3)OC(=O)c3ccccc32)ccc1O	-4%	?	50µM*	-25%	?
Cc1ccc(C)n1-c1nc(=S)[nH][nH]1	14µM*	1.3µM*	?	16µM*	3.2µM*
CCc1nnc(NC(=O)c2ccc(S(=O)(=O)N3CCCC(C)C3)cc2)o1 (configuration not stated)	8%	62%	89µM*	42%	-26%
O=C(Cc1ccccc1)Nc1nc(-c2cccc([N+](=O)[O-])c2)cs1	20%	12%[59 µM]	10%	43%	0%
CC(=O)c1ccc(S(=O)(=O)N2CCNC(=O)C2)cc1	.	.	.	23%	?
COc1cc(NC(=O)c2cc(OC)c(OC)c(OC)c2)c(OC)cc1NC(=O)CN1CCCCC1	12%	-5%[12.7 µM]	-25%	-17%	?
COc1ccc(C(O)P(=O)(OC(C)C)c2ccc(N(C)C)cc2)c(OC)c1 (configuration not stated)	12%	15%[0.501 µM]	-8%	18%	22µM*
O=c1c2cn[nH]c2[nH]c(=S)n1-c1ccccc1F	-12%	8.9µM*	?	-14%	?
Cc1sc(N/N=C/c2cccs2)nc1-c1ccccc1	-10%	45µM*	-27%	?	25µM*
CCC(=O)Nc1nc2ccc(S(C)(=O)=O)cc2s1	17%	-11%[59 µM]	4%	58%	15%
CC(C)(C)C(=O)Nc1nc2c(s1)CN(Cc1ccccc1)CC2	-27%	18µM*	-33%	5%	-17%[11.4 µM]
O=C(O)c1ccccc1C(=O)Nc1ccc(Oc2cccc3ccccc23)cc1	2%	40µM*	50µM*	18%	-35%
Oc1c(Cl)cc(Cl)cc1/C=N/NC(=S)NC1CC2C=CC1C2 (configuration not stated)	13%	-3%	7.9µM*	30%	50µM*
SMILES	Sfp PPTase inh	G9a inh	BAZ2B block	HP1b chromo inh	JMJD2A Tudor inh
COc1ccc(S(=O)(=O)n2oc(=O)cc2-c2ccccc2)cc1	2%	40µM*	56µM*	13%	-15%
O=C(N/N=C/c1cn(-c2ccccc2)nc1-c1cc2ccccc2o1)c1ccncc1	43%	-2%[59 µM]	6%	24%	-6%
CC(C)c1nnc(NC(=O)c2nc(S(=O)(=O)Cc3ccc(F)cc3)ncc2Cl)s1	-26%	8.9µM*	-28%	17%[57 µM]	?
Cc1ccc(C(=O)NCCCNCCCNC(=O)c2ccc(C)nc2)cn1	-2%	15%[59 µM]	4%	39%	-4%
Cc1ccc(NC(=O)c2ncn(CC(=O)N3CCN(c4ccccn4)CC3)n2)cc1C	.	.	.	-2%	-14%
O=C(Nn1c(COc2ccccc2)nc2ccccc2c1=O)C(Cl)(Cl)Cl	11%	50µM*	0%	-1%	-12%
CCc1ccc(N=c2c([N+](=O)[O-])nn(-c3ccccc3)n2O)cc1	?	?	32µM*	?	45µM*
CC(=O)OCC1=C(C(=O)O)N2C(=O)C(NC(=O)Cn3nc(C(F)F)c(Cl)c3C)C2SC1 (configuration not stated)	5%	50µM*	-35%	14%	-14%
CC(C)(C)c1cc(C(=O)NCC(=O)OCC(=O)c2cccc([N+](=O)[O-])c2)cc(C(C)(C)C)c1	2%	-10%	-9%	4%	-23%
CCOc1ccccc1-c1nc(-c2cc3ccc(C)cc3[nH]c2=O)no1	5%	?	-17%	19%	?
O=C(NC(=S)Nc1ccc(Cl)c(C(=O)O)c1)c1ccco1	-18%	?	-15%	5%	-2%
CCN(CC)C(=O)Cn1cc(/C=C(\C#N)C(=O)NC2CC2)c2ccccc21	11%	.	-6%	27%	-15%
CCCc1cc(-n2ccnc2C)n2c(nc3ccccc32)c1C#N	.	.	.	39%	1%
O=C(Nc1ccc(Cl)c([N+](=O)[O-])c1)c1ccncc1	?	-15%[59 µM]	4%	41%	-11%[57.1 µM]
Cc1cccc(NC(=S)Nc2ccc(N3CCOCC3)cc2)c1C	-19%	40µM*	-30%	3%	4%[57.1 µM]
CC1CCN(c2c([N+](=O)[O-])nn(-c3ccc4c(c3)OCCO4)[n+]2[O-])CC1	-6%	35µM*	22µM*	?	?
CN(C)c1nc(-c2cn(CCC#N)c3ccccc23)cs1	-25%	28µM*	?	-15%	50µM*
O=c1ccn(CCCBr)c(=O)[nH]1	20%	40µM*	-4%	39%	4%
C=CCNC(=S)/N=c1/ccccn1CCC	5%	-9%[12.7 µM]	-7%	22%	-6%
O=C(O)/C=C/C(=O)NCCc1cccc(Cl)c1	11%	.	4%	74%	3%
CCOc1cccc2sc(N(CCCN(C)C)C(=O)c3ccc(S(=O)(=O)N4CCc5ccccc5C4)cc3)nc12	-29%	.	-28%	13%	-6%
CCOC(=O)CC(NC(=O)C1c2ccccc2Oc2ccccc21)c1ccccc1Cl (configuration not stated)	9%	7%[59 µM]	9%	-1%	?
COc1ccccc1-n1c(SCC(=O)c2ccc(O)cc2O)nc2cc([N+](=O)[O-])ccc21	1%	?	?	-17%	25µM*
